Records with an inconclusive call do not appear. Unmarked numbers belong to inactive results. The source made the active and inactive calls. Calls follow the shape of the dose curve; as a rule, active = well fitted curve in the direction sought with a large enough effect; inconclusive = small, poorly fitted or top-dose-only effect, or another doubt; inactive = no such curve, though single readings can be large; an effect the other way counts as inactive or inconclusive. Where a SMILES comes first, the peptide text is derived from it. [ ]: non-standard residue; d: D form. Nle = CCCC[C@H](N)C(=O)O

The test system of assay [1] is Zika virus NS2B-NS3 protease. Nature of the assay: Primary screen GU AMC qHTS for Zika virus inhibitors (AID 1347154). Also: nearly all actives have a fitted effect of over 70% in size. Also: potency is read from the fitted curve at half-maximal effect.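 As to activity change, negative = inhibition: 0% = no-inhibitor control and -100% = no-enzyme control.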 The note with it: Zika NS2B-NS3 unlinked protease, AMC fluorogenic substrate; series mostly up to 54.1 µM. In outline: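 Fluorogenic AMC-substrate cleavage by noncovalent NS2B-NS3 protease complex (25 nM, pH 8.0 Tris buffer with Tween 20) followed for 15 minutes at room temperature (~20% conversion). Percent inhibition from ex340/em450 signal change, fitted by 4-parameter Hill equation.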
For orientation: Quantitative high-throughput screening tests each substance at several concentrations.

Assay [2] in a line: Primary qHTS for small molecule stabilizers of the endoplasmic reticulum resident proteome: Secreted ER Calcium Modulated Protein (SERCaMP) assay (AID 1508630). Also: % is scaled to controls: 0 for no effect and ±100 for the full control effect. The settings on record: SH-SY5Y GLuc-SERCaMP (Gaussia luciferase released on ER calcium loss) secretion, thapsigargin, luminescence; series mostly up to 38.4 µM. In outline:
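The SH-SY5Y reporter protocol was run at 3 concentrations up to 38.3 uM (primary) or 11 concentrations (follow-up): 16 h compound, 100 nM thapsigargin for 4 h, then extracellular luciferase luminescence.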

Turning to `Cc1ccc(/C=C2/CNC/C(=C\c3ccc(C)cc3)C2=O)cc1`, the Potency result in assay [1] and in assay [2] was “inactive” each time.

In the case of `COC(=O)[C@H]1C2CC3c4[nH]c5ccccc5c4CCN3CC2CC[C@@H]1O` (stereo partly drawn), the Potency result in assay [1] and in assay [2] was “inactive” each time.

As for `NC(=O)N/N=C/c1ccc(Oc2ccc(F)cc2)cc1`, the Potency entry in assay [1] and in assay [2] was “inactive” throughout.

For `CCC1Cc2cc(O)ccc2C2=C1c1ccc(O)cc1CC2CC` (stereo not drawn), in assay [1], the Potency was 3.77 µM (active). The Potency entry in assay [2] was “inactive”.

Consider `CO[C@H]1C[C@@H]2CC[C@@H](C)[C@@](O)(O2)C(=O)C(=O)N2CCCC[C@H]2C(=O)OC([C@H](C)C[C@@H]2CC[C@@H](O)[C@H](OC)C2)CC(=O)[C@H](C)/C=C(\C)[C@@H](O)[C@@H](OC)C(=O)[C@H](C)C[C@H](C)/C=C/C=C/C=C/1C` (stereo partly drawn), for which the Potency entry in assay [1] and in assay [2] was “inactive” each time.

Regarding `O=C1C(Nc2ccccc2)=CC(=O)c2ncccc21`, the Potency entry in assay [1] and in assay [2] was “inactive” each time.

With `COC(=O)[C@@H](N)CSC/C=C(\C)CC/C=C(\C)CCC=C(C)C`, the Potency entry in assay [1] and in assay [2] was “inactive” each time.

With H-EQKQLQ-OH, the activity change, negative = inhibition in assay [1] was 7.08% [at 6.83 µM]; in assay [2], -18.8% [at 3.88 µM].

For the compound `CCCCCCCCC#CCC#CCC#CCCCC(=O)O`, the activity change, negative = inhibition in assay [1] is 19.3% [at 6.83 µM]; in assay [2] it was -14.3% [at 3.88 µM].

For the compound `CCCCCCCCCCCCCCCCCCc1ccc(C(=O)/C=C/C(=O)O)cc1`, the Potency entry in assay [1] and in assay [2] was “inactive” in each case.

Consider `NCCCCCc1cnc[nH]1`, for which the Potency entry in assay [1] and in assay [2] was “inactive” each time.

On to `CCCC[C@@H](C=O)NC(=O)[C@H](CC(C)C)NC(=O)[C@H](CC(C)C)NC(C)=O` (Ac-Leu-Leu-[Nle]-aldehyde), for which the Potency entry in assay [1] and in assay [2] was “inactive” throughout.

In the case of `CCCCCCCCCC(=O)OCC(CO)OC(=O)CCCCCCCCC` (stereo not drawn), the figures for the activity change, negative = inhibition in assay [1] and in assay [2] were 1.45% [at 6.83 µM] and -13.4% [at 3.88 µM], respectively.

In the case of `CCCCCCCCCCCCCCCC(=O)N[C@@H](COP(=O)(O)O)C(=O)O`, the activity change, negative = inhibition is 6.63% [at 6.83 µM] in assay [1] and 2.76% [at 3.88 µM] in assay [2].

`CCCCCCCC/C=C\C/C=C\C/C=C\CCCC(=O)O`: the activity change, negative = inhibition is -5.55% [at 6.83 µM] in assay [1] and 18.3% [at 3.88 µM] in assay [2].

Turning to `CCCCc1nc2ccn(CC(=O)N(C)C)c(=O)c2n1Cc1ccc(-c2ccccc2-c2nn[nH]n2)cc1`, the Potency entry in assay [1] and in assay [2] was “inactive” each time.

With `CC(C)ON(CC(=O)NO)S(=O)(=O)c1ccc(-c2ccccc2)cc1`, the Potency entry in assay [1] and in assay [2] was “inactive” in each case.

Turning to `CCCCCCCCCCCCC(O)C(=O)O` (stereo not drawn), the activity change, negative = inhibition in assay [1] is 10.2% [at 6.83 µM]; in assay [2], 56.7% [at 3.88 µM].

In the case of `CC(C)[C@H](O)CC[C@@H](C)C1CC[C@H]2C3CC=C4C[C@@H](O)CC[C@]4(C)C3CC[C@]12C` (stereo partly drawn), the Potency result in assay [1] and in assay [2] was “inactive” throughout.

Turning to `CCCCC/C=C\C/C=C\CCCCCCCC(N)=O`, the activity change, negative = inhibition is 15% [at 6.83 µM] in assay [1] and -21% [at 3.88 µM] in assay [2].

On to `CCCCCCCCCCCCCCCC(=O)OCC(COP(=O)(O)O)OC(=O)CCCCCCCCCCCCCCC` (stereo not drawn), for which the activity change, negative = inhibition in assay [1] was 13.2% [at 6.83 µM]; in assay [2], -28.1% [at 3.88 µM].

Consider `CC1(C)Oc2ccc(C#N)cc2[C@@H](OC2=CC(=O)CC2)[C@@H]1O`, for which the Potency entry in assay [1] and in assay [2] was “inactive” in each case.

On to `Nc1ncc2[nH]cnc2n1`, for which the Potency result in assay [1] and in assay [2] was “inactive” in each case.

As to `O=C(O)[C@@H]1CN[C@@H](C(=O)O)C1`, the Potency result in assay [1] and in assay [2] was “inactive” throughout.

(Values after PubChem BioAssay (NCATS).)
